Activity calls are given as the source filed them.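 The calls were made as follows, unless noted: active = calcium signal rise more than 3 SD above the low-dose agonist control mean, in both duplicate plates and the primary screen; inactive = the rest.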

One assay can be described thus: nonspecific calcium rise without TRPC4 – cell-based, HEK293 mu-opioid receptor line, counter-screen for TRPC4 activator project, confirmation (AID 449723;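 active = hit in primary screen, with calcium signal over 5 SD above buffer well mean in both duplicates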;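 also: counter screen cells carry the mu-opioid receptor alone and lack TRPC4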). The following applies: HEK293 mu-opioid cells, Fluo-4 calcium fluorescence, at 10 µM.
Turning to `O=C(NC1CC1)c1ccc2c(c1)N(Cc1ccc(Cl)cc1)CCS2`, the result was inactive. Still for that read-out and setting: the entry for `O=C(COc1ccccc1-c1ccccc1)NCc1ccco1` is “inactive”; for `CCOc1ccc2nc(NCCNC(=O)C3CC3)c(C)cc2c1` it is “inactive”.

The next assay is described as follows: nonspecific potentiation of DAMGO calcium response – cell-based, HEK293 mu-opioid receptor line, counter-screen for TRPC4 allosteric potentiator project, confirmation (AID 449724).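 Also: HEK293 cells carrying mu-opioid receptor only with no TRPC4 channel.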 The settings on record: HEK293 mu-opioid receptor cells, Fluo-4 calcium flux, at 10 µM, compound added before EC20 DAMGO stimulus.
On to `Cc1cc(N2CCCCC2)nc(NCc2ccccc2)n1`, for which the outcome was inactive.

Regarding `COCCNC(=O)/C(C#N)=C/c1cc(C(C)C)c(OC)cc1C`, the result was inactive. For `CCN1CCN(c2ccc(S(=O)(=O)N3CCCCC3)cc2NC(=O)COc2cc(C)ccc2Cl)CC1`, the result was inactive. As to `FC(F)(F)COc1nc(N2CCCCC2)nc(N2CCNCC2)n1`, the outcome was inactive. `CCSc1nnc([C@H](Cc2c[nH]c3ccccc23)NC(=O)OC(C)(C)C)o1`: the result was inactive. Still for that read-out and setting: with `COc1ccc(/C=C(\C#N)C(=O)N2CCOCC2)cc1Br` the entry was “inactive”; with `N#Cc1ccc(OCC(O)CN2CCN(c3ncc(C(F)(F)F)cc3Cl)CC2)cc1` (stereo not drawn), “inactive”; with `CCCC1=C(C(=O)OCC)C(c2cc(Cl)cc(OC)c2OCC(=O)OCC)NC(=O)N1` (stereo not drawn), “inactive”. On the same count and under the same terms, the entry for `CCCCCc1ccc(OCCCC[n+]2ccccc2)c(CCCCC)c1` is “inactive”. For the compound `CC(C)(C)c1ccccc1OCCCCCn1ccnc1`, the result was inactive.

Regarding `CCOC(=O)COc1cc(-n2c(=S)[nH]c3ccccc3c2=O)c(Cl)cc1Cl`, the result was inactive. Same read-out and setting: the entry for `CCCCc1nc(N2CCOCC2)c(C#N)c2c1CCCC2` is “inactive”. On the same count and under the same terms, with `CCN1CCN(c2ccc(NC(=O)CCc3c(C)nc4c(-c5ccc(F)cc5)c(C)nn4c3C)cc2)CC1` the entry was “inactive”. Take `CCOc1cc(/C=C(\C#N)C(=O)Nc2cccc(C(=O)O)c2)cc(Br)c1OC(=O)c1ccc(OC)cc1`: the result was inactive.

As to `COc1ccc(Cl)c2sc(N(CCN(C)C)C(=O)c3ccc4c(c3)OCCO4)nc12`, the outcome was inactive. Still for that read-out and setting: the entry for `CCCCN1C(=O)C(=O)N(CC(=O)Nc2cc(OCC)c(N3CCOCC3)cc2OCC)C1=O` is “inactive”.

As for `CN(C)CCOc1ccc2ccccc2c1`, the outcome was inactive. Still for that read-out and setting: the entry for `CCCn1c(NCc2cc(OC)ccc2OC)nc2ccccc21` is “inactive”; for `COC(=O)c1ccc(NC(=O)CCN2CCN(Cc3ccccc3)CC2)cc1` it is “inactive”. In the case of `Cn1c(=O)c2c(nc(SCCN3CCCCC3)n2Cc2ccccc2)n(C)c1=O`, the outcome was inactive.

Take `O=C(NCc1ccccc1Cl)/C(=C\c1cccnc1)NC(=O)c1ccccc1`: the result was inactive. On to `COC(=O)[C@@]12CCCN1[C@H](c1ccc(-c3ccc(OC)cc3)cc1)[C@@H]1C(=O)N(C)C(=O)[C@@H]12`, for which the outcome was inactive. With `COc1ccc(-c2cc(C(F)(F)F)nc(N3CCN(C)CC3)n2)cc1`, the outcome was inactive. As for `CCOc1ccc(NS(=O)(=O)c2ccc(NC(=S)NC(=O)CC(C)C)cc2)cc1`, the result was inactive. As for `CCCN(CCC)CCCNC(=O)c1cc2c(=O)n(C)c3ccccc3c2n1C`, the outcome was inactive. Take `COc1ccc(CNCC(O)(c2ccccc2)c2ccccc2)cc1OC`: the outcome was inactive. As for `CCOc1cc2[nH]c(=S)n(C3CC3)c(=O)c2cc1OCC`, the result was inactive.

With `CCOC(=O)c1c(C(F)(F)C(F)(F)C(F)(F)C(F)(F)F)n[nH]c1C`, the result was inactive. For `Cn1c(=O)cc(OCCCC(=O)NCCCN2CCN(Cc3ccccc3)CC2)c2ccccc21`, the outcome was inactive. Same read-out and setting: the entry for `CC(=O)C1=C(O)C(=O)N(Cc2ccco2)C1c1ccc2c(c1)OCO2` (stereo not drawn) is “inactive”; for `CCc1cc2c(SCC(=O)N(C)C3CCS(=O)(=O)C3)ncnc2s1` (stereo not drawn) it is “inactive”.

With `OC(CNCC1CCCO1)Cn1c2ccc(Br)cc2c2cc(Br)ccc21` (stereo not drawn), the outcome was inactive. Same read-out and setting: the entry for `CCN1CCN(c2ccc(S(=O)(=O)N3CCCCC3)cc2NC(=O)c2cccc(F)c2)CC1` is “inactive”. Consider `COC(=O)/C=C1\SC(=NC(=O)c2cccc(Cl)c2)NC1=O`, for which the result was inactive.

As to `CCCc1ccc(OCc2ccc(C(=O)N3CCCC3)o2)cc1`, the result was inactive. On to `Cc1ccc(-c2csc3ncnc(NCCN4CCOCC4)c23)cc1`, for which the result was inactive.

With `Cn1c(=O)n(CCCO)c(=O)c2c1nc1n2CCCN1Cc1ccccc1`, the outcome was inactive. For the compound `O=C(NC1CC1)c1ccc2c(c1)N(Cc1ccc(Cl)cc1)CCS2`, the result was inactive. In the case of `O=C(COc1ccccc1-c1ccccc1)NCc1ccco1`, the outcome was inactive. Still for that read-out and setting: the entry for `CCOc1ccc2nc(NCCNC(=O)C3CC3)c(C)cc2c1` is “inactive”.
